Measured values published in PubChem BioAssay AID2642 (Johns Hopkins Ion Channel Center, 2010).
Among all 310,000 compounds or so, about 3,900 (1.3%) were called active.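 The calls were made as follows: active = compounds whose thallium flux B-score, printed positive for inhibition, exceeds three library SD while starting fluorescence stays within three; inactive = the rest.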 For the sample, actives were picked, then their nearest neighbours and some compounds at random.

Biological target: Potassium voltage-gated channel subfamily KQT member 1 (Homo sapiens) (UniProt P51787)
Assay: KCNQ1 potassium current blockers – cell-based, thallium flux, high-throughput, primary screen (AID 2642);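 also: channel opened by potassium depolarization with thallium stimulus after 20 min compound exposure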
Details: CHO-K1 KCNQ1, FluxOR thallium flux fluorescence, at 10 µM; hits give high values

Sequence of Potassium voltage-gated channel subfamily KQT member 1 (Homo sapiens) (P51787 whole entry, looked up): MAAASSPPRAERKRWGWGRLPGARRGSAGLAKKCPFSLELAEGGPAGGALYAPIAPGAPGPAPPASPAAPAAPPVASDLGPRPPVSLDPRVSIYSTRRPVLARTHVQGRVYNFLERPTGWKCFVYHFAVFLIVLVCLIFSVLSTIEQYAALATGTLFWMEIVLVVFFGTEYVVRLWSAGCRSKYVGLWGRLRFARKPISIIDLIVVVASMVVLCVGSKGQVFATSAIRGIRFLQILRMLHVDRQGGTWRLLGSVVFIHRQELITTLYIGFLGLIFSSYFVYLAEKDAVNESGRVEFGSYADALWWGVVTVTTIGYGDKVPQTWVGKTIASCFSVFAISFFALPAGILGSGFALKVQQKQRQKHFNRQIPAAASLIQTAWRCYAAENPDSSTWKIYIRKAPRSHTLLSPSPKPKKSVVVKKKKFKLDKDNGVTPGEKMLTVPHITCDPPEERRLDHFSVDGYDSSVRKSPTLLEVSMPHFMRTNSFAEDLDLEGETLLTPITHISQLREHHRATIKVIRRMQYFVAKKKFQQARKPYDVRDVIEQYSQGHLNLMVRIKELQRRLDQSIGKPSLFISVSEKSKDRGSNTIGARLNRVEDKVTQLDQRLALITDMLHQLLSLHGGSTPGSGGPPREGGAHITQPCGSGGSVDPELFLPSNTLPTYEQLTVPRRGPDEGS

Compound | B-score
CCN=C1S/C(=C\c2cc(Br)ccc2OCC(=O)OCC)C(=O)N1CC | inactive
Cc1ccc(S(=O)(=O)N2CCC3(CC2)OCCO3)c(C)c1 | inactive
COc1ccc(CN(C)C(=O)Cc2c[nH]c3ccccc23)c(OC)c1OC | inactive
CCCc1cc(=S)n2c([nH]c3ccccc32)c1C#N | 8 (active)
CCOC(=O)c1sc(NC(=O)CSc2nc(C)cc(C(F)(F)F)n2)c(C#N)c1C | inactive
Cc1ccc(Cl)cc1NC(=O)COC(=O)CC(C)(C)C | inactive
O=C(Nc1cccc(F)c1)NC1CCCCCCC1 | inactive
O=C(Nc1ccc(Cl)cc1)Nc1ccc(Oc2cccnc2)nc1 | 8 (active)
COC(=O)c1cc(NC(=O)c2ccco2)ccc1N1CCOCC1 | inactive
NC1=NC2(CCCCC2)N(c2ccc(F)cc2F)C(N)=N1 | inactive
COc1ccccc1C(=O)NC(CCSC)C(=O)NNC(=O)c1csc(N2CCOCC2)n1 (stereo unspecified) | inactive
CCn1c(/C=C/Nc2ccccc2)[n+](CC)c2ccc(C(=O)OCC(F)(F)F)cc21 | 9 (active)
CCOC(=O)C1CCN(Cc2nnc(-c3cccc(Br)c3)o2)CC1 | inactive
COc1cccc(NC(=S)NCc2ccco2)c1 | inactive
O=C(Cn1nnc2ccccc2c1=O)Nc1cc(C(F)(F)F)ccc1N1CCOCC1 | inactive
CC(=O)N1CCC(C(=O)Nc2nc(-c3ccccc3)ns2)CC1 | inactive

Compound | B-score
O=C(NCCc1ccc(Cl)cc1)c1cccc(N2CCCC2=O)c1 | inactive
CCOC(=O)N1CCN(C(=O)c2cc3c(-c4ccc(Cl)cc4)nn(C)c3s2)CC1 | inactive
Cc1ccc(-c2csc(NC(=O)C3=COCCO3)n2)cc1C | 12 (active)
CC(OC(=O)CN1C(=O)COc2ccccc21)C(=O)NCc1ccc(F)cc1 (stereo unspecified) | inactive
O=C(COc1ccc(S(=O)(=O)N2CCOCC2)cc1Cl)N1CCOCC1 | inactive
O=S(=O)(c1ccc(Cl)cc1)c1nc(-c2ccco2)oc1N1CCCCC1 | inactive
COc1cc(S(=O)(=O)N2CCOCC2)ccc1NC(=O)COc1ccc(N(C)S(=O)(=O)c2ccc(C)cc2)cc1 | 13 (active)
O=C1/C(=C/c2ccc(F)cc2)SC(=S)N1CCCC(=O)N1CCCCC1CCO (stereo unspecified) | inactive
COc1cccc(C2CC(c3ccccc3)=NN2S(=O)(=O)c2ccccc2)c1OC (stereo unspecified) | inactive
COCc1cc(C)nc2sc3c(=O)n(-c4cccc5ccccc45)nnc3c12 | inactive
Cc1ccc2c(c1)N(CCCC(=O)NCc1cccnc1)C(=O)CO2 | inactive
O=C(CCN1C(=O)c2ccccc2C1=O)Nc1ccncc1 | inactive
O=C(CN1C(=O)S/C(=C\c2ccccc2Cl)C1=O)NC1C=CS(=O)(=O)C1 (stereo unspecified) | inactive
Cc1cc(C)c(NC(=O)c2oc3ccccc3c2COc2ccccc2)c(C)c1 | 10 (active)
O=C1c2ccccc2C(=O)c2c1cccc2N1CCN(C/C=C/c2ccccc2)CC1 | inactive
